Lmaj promast – Leishmania major promastigote growth inhibition; inhibition, % at 10 µM; AID 1063; hit rate 9% among 200,000; Leishmania major promastigotes, resazurin fluorescence viability; in the data active = inhibition above about 50%;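 note: promastigotes grown with compound for 44 hours at 28 °C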
Autophagy HCS – modulators of autophagy | calls only at 10 µM (by protocol) | hit rate 0.98% among 190,000 | MEF GFP-LC3 puncta imaging; test concentration mostly 10 µM;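 active = percentage of spot-positive cells more than 3 SD above its plate mean, without a fluorescence outlier flag or 80% toxicity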
INS promoter inh – TRM-6 insulin promoter activity inhibition; TRM-6 cells (human fetal islet line), insulin promoter-eGFP reporter, imaging; reporter expression induced with tamoxifen; inhibition, % at 2 µM; hit rate 0.9% among 130,000;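 active = inhibition above the mean plus 3 SD, with well images judged a real hit on visual review, cut at about 60% in these data, passing the limit was not always enough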
Insulin prom up – MIN6 insulin promoter up-regulation; MIN6 insulin promoter-GFP reporter, high-content imaging; hits give high values; z-score at 5 µM; hit rate 0.3% among 190,000; AID 1625;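 active = z-score above 3 at 5 µM with at least 500 cells counted in the well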
WT yeast gro inh – growth inhibition of WT yeast, mitochondrial fusion screen; mitochondrial fusion phenotypic screen, WT strain; inhibition, % at 10 µM; hit rate 2.1% among 190,000; in the data active = inhibition above about 58%; tested in S. cerevisiae
Numbers stand for hits; – = inactive; · = no result shown. Compounds with a hit are over-represented: about 11% of the library has one in this group of screens.

SMILES | Lmaj promast | Autophagy HCS | INS promoter inh | Insulin prom up | WT yeast gro inh
O=[N+]([O-])c1ccccc1S(=O)(=O)N1CCCCC1 | – | – | – | – | –
O=C(Nc1cccc2ccccc12)c1nn(C23CC4CC(CC(C4)C2)C3)cc1[N+](=O)[O-] | 81 | – | · | – | –
CCn1c(C)nc2cc(C(=O)N/N=C/c3cccc(O)c3O)ccc21 | 98 | – | · | – | –
O=C(CN1C(=O)COc2ccccc21)N(Cc1cccnc1)Cc1ccccc1F | 96 | – | – | – | –
C/C(CC(=O)Nc1ccc(Cl)c(Cl)c1)=N\NC(=O)C(=O)N1CCCCC1 | – | – | · | – | –
CCO/C=C/C(O)(CNC(=O)c1ccc(C(C)(C)C)cc1)C(F)(F)F (configuration not stated) | – | – | – | – | –
c1ccc(CN2CCC(Nc3nc(-c4ccccc4)nc4ccccc34)CC2)cc1 | 99.8 | – | – | – | –
CCn1cc([N+](=O)[O-])c(C(=O)N2N=C(c3cccc4ccccc34)CC2c2ccccc2O)n1 (configuration not stated) | 74 | – | – | · | –
O=C(CCc1ccccc1)Nc1nnc(-c2ccc3c(c2)CCCC3)o1 | – | – | · | – | 66
Fc1ccccc1C1c2cccn2CCN1C(=S)Nc1cccc(Br)c1 (configuration not stated) | – | – | – | – | 59
COc1ccc(C(O)c2coc3ccc(O)c(CN(C)C)c23)cc1 (configuration not stated) | 100 | – | – | – | –
CCOc1ccccc1-n1c(=S)sc2c(=O)n(-c3ccccc3)c(=S)[nH]c21 | – | – | – | – | –
O=C(Nc1ncn[nH]1)c1ccc(Cl)cc1Cl | – | – | – | – | –
CCOc1ccc(C(=O)N2CCN(Cc3ccccc3)CC2)cc1 | – | – | – | – | –
Cc1ccc(Nc2cc(C)nn2-c2nc(C)cc(C)n2)cc1 | 92 | – | – | – | 75
COC(=O)c1cc(C(=O)OC)cc(-n2c(C)cc(C(=O)COC(=O)CNS(=O)(=O)c3ccc(C)cc3)c2C)c1 | 90.4 | – | – | · | –
COc1ccc(NS(=O)(=O)c2ccc(C)c(NC(=O)NC3CCCCC3)c2)cc1 | 99 | – | · | – | –
CC(C)C(c1nnnn1C1CCCC1)N1c2ccccc2CC1C (configuration not stated) | – | – | · | – | 64
O=C(CNC(=O)c1ccccc1)OCc1cccc([N+](=O)[O-])c1 | 56 | – | – | – | –
COc1ccccc1NC(=O)CN1CCN(CC(=O)Nc2ccc(F)cc2)CC1 | – | – | – | – | –
CN1CCN(C2=Cc3ccccc3Sc3cc(F)c(F)cc32)CC1 | 100.5 | – | – | · | –
CCCOC(=O)c1ccc(NC(=O)c2cc(OC)c(OC)c(OC)c2Br)cc1 | – | – | – | – | –
Cn1ccc(C(=O)OCC(=O)Nc2cccc3ccccc23)n1 | – | – | – | · | –
N#Cc1cnn2ccn(C3OC(CO)C(O)C3O)c12 (configuration not stated) | · | · | · | – | ·
CCN1C(=O)CC(N2CCN(c3ccc(C(=O)c4ccncc4)cc3)CC2)C1=O (configuration not stated) | 73 | – | 70 | – | –
SMILES | Lmaj promast | Autophagy HCS | INS promoter inh | Insulin prom up | WT yeast gro inh
CCC1OC23CCCCC2C(C#N)(C(=N)O3)C1(C#N)C#N (configuration not stated) | – | – | – | – | –
CCOC(=O)C1(Cc2ccc(OC)cc2)CCN(C(=O)c2cncs2)CC1 | – | – | · | – | –
Cc1cccc(NC(=O)/C=C/c2ccc([N+](=O)[O-])s2)c1 | 100 | – | · | · | –
COc1ccc(/C=N/n2c(SC)nnc(C(C)(C)C)c2=O)cc1OC | – | – | – | – | –
Cc1ccccc1C(=O)NC(=S)NCCC1=CCCCC1 | – | – | · | – | 71.2
Cc1cc(C)c2nc(SCC(=O)NCCN3C(=O)CSC3=O)cc(C)c2c1 | – | – | · | – | –
C=CCOc1c(Br)cc(CNc2ccc(NC(=O)CCC)cc2)cc1OCC | 87 | – | – | · | –
COc1ccc(CNC(=O)C/C(C)=N/NC(=O)c2cnccn2)cc1 | – | – | – | – | –
